Assay results reported in PMC10163288.
The list is a sample of the results. No count for the full screen is at hand.

B1: il2ra_site2_2erj_normal_mot_HHH_b2_01353_af2_000000049_0001_23_39_H_._HHH_b1_04436_af2_0001_0000200013_0000001_0 (protein)
chain: SSSSDEIEELLEKAKELLEKGNPEEAEEVLRRASVAAFENRDHEAFAEIAELLRIVAELEASSSS
B2: il2ra_site1_1z92_sap_28_mot_HHH_b1_00661_af2_000000033_0001_38_50_H_._HHH_b2_00267_af2_0001_0000300009_0000001_0_0001_af2pred_0001_af2pred_1 (protein)
chain: PEELAEQAEELLKNGNPEEAEKVLRELAKELGNEEVFERDLEHAERNLGNPEQALLSLIKALSFV
B3: il2ra_site1_1z92_sap_12_mot_HHH_b2_04974_000000012_0001_1_17_H_._HHH_b1_06150_af2_0001_0000300041_0000001_0_0001_af2pred_dldesign_0_af2pred (protein)
chain: SSSSSSPYQRARDLILEINKARQAGDTEKFDELLAELEKLAKELESNTLLRFIEHARKELSSSSS
B4: il2ra_site2_2erj_normal_mot_HHH_b2_06912_000000039_0001_38_52_H_._HHH_b2_01292_0001_0000100004_0000001_0 (protein)
chain: SSSSSDKEESEKLAEEAHELILRNPERVEEIVEEFRRELEELNDPIAVRYLELVRRDVNSSSSSS
B5: il2ra_site2_3nfp_sap_24_mot_HHH_b1_03818_000000217_0001_1_20_H_._HHH_b1_04518_af2_0001_0000400014_0000001_0_0001 (protein)
chain: SEKDLIEMSLEMIKAHALLHGNEEVQEIVEELERLLEEAKRKNDEELREEVAERAAELIERVLES
B6: il2ra_site2_2erj_normal_mot_HHH_b2_00494_000000216_0001_41_54_H_._HHH_b1_07802_af2_0001_0000300011_0000001_0 (protein)
chain: SSSSNEELRRLYELADEALRLITEGNPEEAEKVLEEARELAERLNSENAREVVEFLEELLESSSS
B7: il2ra_site2_2erj_sap_21_mot_HHH_b2_00938_af2_000000099_0001_43_55_H_._HHH_b1_03152_af2_0001_0000100003_0000001_0_0001 (protein)
chain: SSSSLHEAFEIAVEAAAKISRLHREGNDEEAKRVFEEARERLEELGTENAREHLEHLFKALSSSS
B8: il2ra_site2_3nfp_normal_mot_HHH_b1_00660_af2_000000090_0001_40_57_H_._HHH_b1_02730_0001_0001000022_0000001_0 (protein)
chain: SSSSSDEEVRELLEQLRELIEKNDEEEFERLSREITNLAYELNNFELFALVQELRARFISSSSSS
B9: il2ra_site2_3nfp_normal_mot_HHH_b2_04451_000000238_0001_21_37_H_._HHH_b2_04195_af2_0001_0000200011_0000001_0 (protein)
chain: SSSSSEEEEVRELLEQARELLERGDPYEALELLAEASEIAAKLNNEELARLILELFEKVQKSSSS
B10: il2ra_site2_3nfp_normal_mot_HHH_b2_08209_000000146_0001_1_18_H_._HHH_b1_00160_0001_0000200018_0000001_0 (protein)
chain: SSSSSTEEERERVEELLEEAKEITDPEERKELLAEATQIAYEANDFELFALVADVVFELLSSSSS
B11: il2ra_site2_3nfp_sap_19_mot_HHH_b1_06699_000000048_0001_23_40_H_._ems_3hC_59_0001_0000100006_0000001_0_0001_af2pred_0001_af2pred (protein)
chain: SSSSSDAAEEAEELAEEARHVEDPEERERILRKAAELAYRARDHEVFAEIHLVIEELERSSSSSS
B12: il2ra_site1_3nfp_normal_mot_HHH_b2_08102_af2_000000255_0001_38_50_H_._HHH_b2_05157_0001_0000400017_0000001_0_af2pred_0001_af2pred (protein)
chain: SSSSDHLAREYTEWAKRRIRELLERGDEEAARRLLEKAKRSLEIAGDEEAVEELEKLYEELSSSS
B13: il2ra_site1_2b5i_normal_mot_HHH_b2_01040_af2_000000143_0001_42_56_H_._HHH_b1_04969_af2_0002_0000100009_0000001_0 (protein)
chain: SSSSSDEAEEAAREALELLRELLRVDEEEIKELLEEAHEKLEKLNDEALLKRVERLLRLLSSSSS
B14: il2ra_site1_3nfp_sap_13_mot_HHH_b1_04931_000000291_0001_38_56_H_._HHH_b2_07276_0001_0000200010_0000001_0_0001 (protein)
chain: SSSSSDYEELERLFREIFELAKKGDHEEARRLIEELEELAHEANNEFMEQAVKQLKKTVNSSSSS
B15: il2ra_site2_3nfp_normal_mot_HHH_b2_00232_000000252_0001_23_39_H_._HHH_b2_01857_0001_0000200024_0000001_0_1_af2pred_0001_af2pred (protein)
chain: SSSSSDEEEEKVEELLEEAEHIEDEEELEDILALAFLIAFEAEDPELLRLVREVSAELLQSSSSS
B16: il2ra_site2_2erj_sap_21_mot_39ed66e5fba071e4f274ea7f2cf018e6_0001_000000286_0001_17_31_H_._HHH_b1_00857_0001_0000200006_0000001_0_0001_af2pred_0001_af2pred (protein)
chain: SSSSEEREKAKELAARALQLRERGNPEEAEELLREAEEIAREGGDEELLQLIQAALRLIELSSSS
B17: il2ra_site1_3nfp_normal_mot_HHH_b1_02721_af2_000000134_0001_39_56_H_._HHH_b2_00677_af2_0001_0000100009_0000001_0 (protein)
chain: SSSSSDTEEAFQLDRELLEALRKGDEELIEELLRELEELAKELNDELAERLVEQFKELLKSSSSS
B18: il2ra_site2_2erj_sap_26_mot_HHH_b2_08005_af2_000000017_0001_39_52_H_._5f42aca8a0c299d7b7d7982f3e471efe_0001_0001_0000400050_0000001_0_0001 (protein)
chain: SSSSDLEEEVERIEKEAEELYKNGNPEEALRLLSELFDELYQLGDHELAARVIKLVAELARSSSS

What follows are binders tested against il2ra, P01589 (assay: yeast display titration).
Chain of il2ra, P01589 (P01589 whole entry): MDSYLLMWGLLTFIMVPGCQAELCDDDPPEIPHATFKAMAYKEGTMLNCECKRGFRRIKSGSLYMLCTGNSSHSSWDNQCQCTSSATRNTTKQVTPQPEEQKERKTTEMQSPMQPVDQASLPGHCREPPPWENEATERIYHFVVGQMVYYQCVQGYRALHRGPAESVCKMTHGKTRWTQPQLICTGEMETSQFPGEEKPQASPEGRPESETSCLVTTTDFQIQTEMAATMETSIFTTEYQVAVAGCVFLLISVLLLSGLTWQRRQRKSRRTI

Apparent Kd, inactive:
B1 no binding seen, B2 no binding seen, B3 no binding seen, B4 no binding seen, B5 no binding seen, B6 no binding seen, B7 no binding seen, B8 no binding seen, B9 no binding seen, B10 no binding seen, B11 no binding seen, B12 no binding seen, B13 no binding seen, B14 no binding seen, B15 no binding seen, B16 no binding seen, B17 > 802 nM, B18 no binding seen
